# Sampled rows, rich in hits. Any-hit rate of the full collection: about 5%.
# PREPL inhibitor: inhibits the human prolyl oligopeptidase-like enzyme; recombinant PREPL, fluorescence polarization activity-based probe; 320,000 compounds, 0.68% hits; inhibition, % at 5.96 µM; in the data active = inhibition above about 43%
# Target sequence (Q4J6C6 whole entry, looked up): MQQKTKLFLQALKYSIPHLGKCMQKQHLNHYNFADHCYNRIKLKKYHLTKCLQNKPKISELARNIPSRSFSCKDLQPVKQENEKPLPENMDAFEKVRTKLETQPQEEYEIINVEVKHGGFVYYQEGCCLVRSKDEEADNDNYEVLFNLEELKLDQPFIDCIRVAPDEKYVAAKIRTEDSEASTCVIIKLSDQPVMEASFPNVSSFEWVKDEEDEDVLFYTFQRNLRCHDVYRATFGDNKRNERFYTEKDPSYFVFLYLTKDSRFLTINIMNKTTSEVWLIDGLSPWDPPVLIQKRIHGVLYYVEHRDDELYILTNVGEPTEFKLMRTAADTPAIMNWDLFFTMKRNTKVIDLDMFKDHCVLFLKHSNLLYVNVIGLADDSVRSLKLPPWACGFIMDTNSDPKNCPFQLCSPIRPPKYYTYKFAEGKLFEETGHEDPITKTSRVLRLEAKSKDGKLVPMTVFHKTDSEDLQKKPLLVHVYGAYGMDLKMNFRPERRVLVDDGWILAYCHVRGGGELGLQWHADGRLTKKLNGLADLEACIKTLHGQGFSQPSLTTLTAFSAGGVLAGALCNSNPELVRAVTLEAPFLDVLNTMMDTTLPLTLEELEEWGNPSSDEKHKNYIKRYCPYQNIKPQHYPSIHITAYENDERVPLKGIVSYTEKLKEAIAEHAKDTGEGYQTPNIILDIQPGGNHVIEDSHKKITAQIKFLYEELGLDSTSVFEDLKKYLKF
# CHT allo act: allosteric activators of human choline transporter CHT | Q9GZV3 | CHT-expressing cells, membrane potential dye, choline EC20; active compounds read high; LV-AA mutant CHT in HEK293 cells | B-score at 10 µM | 310,000 compounds, 0.49% hits | AID 488977;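 active = initial fluorescence not abnormally high and integrated response B-score, plate-corrected, over 3 SD above library mean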
# CHT inh: inhibits the human high affinity choline transporter. CHT-expressing cells, membrane potential dye, choline response; active compounds read low. B-score at 10 µM. 310,000 compounds, 0.86% hits. AID 488975;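 active = B-score over 3 SD under the library average, and starting fluorescence ratio not unusually high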;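 also: choline stimulus applied at its EC90 after an EC20 pre-addition; B-score computed on integrated fluorescence ratio after choline addition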
# ALR inh: inhibitors of human sulfhydryl oxidase ALR; P55789; 290,000 compounds, 3.8% hits; inhibition, % (concentration not given with the values); purified ALR, DTT oxidation, H2O2 HRP-luminol luminescence;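 active = mean replicate inhibition above about 79%, with every replicate also reaching it, limit read from the data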
# AI-2 QS modul: modulators of Vibrio harveyi AI-2 quorum sensing system | Vibrio harveyi JMH597 AI-2 luminescence/OD600 ratio, 9 h; active compounds read low; strain lacks LuxN and CqsS sensors; 0 = neutral-control median | activity change, % at 7.5 µM | 300,000 compounds, 0.4% hits | AID 2094; in the data active = activity change below about -75%, passing the limit was not always enough;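 also: luminescence divided by OD600 gain over 9 h not by final OD600 alone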
# A number is an active result; – = inactive; · = not tested or not shown.
SMILES,PREPL inhibitor,CHT allo act,CHT inh,ALR inh,AI-2 QS modul
COc1cccc(C=Nc2ccc(N3CCOCC3)cc2)c1O,–,–,–,99,–
CC(C)CCNC(=O)COC(=O)/C=C/c1ccc2ccccc2n1,–,–,–,97,–
CCC(c1nnnn1C1CCCC1)N1CCN(c2ccccc2)CC1 (stereo not given),–,–,–,98.6,–
Cn1c(/N=C/c2c(O)ccc3ccccc23)nc2ccccc21,–,–,–,91,–
COc1ccc(S(=O)(=O)N2Cc3ccccc3CC2C(=O)Nc2ccc(O)cc2)cc1OC (stereo not given),–,–,–,95.3,–
O=C(NC1CCS(=O)(=O)C1)c1ccc(S(=O)(=O)NCC2CCCO2)cc1 (stereo not given),–,–,–,–,–
CC1CCC2C(C1)c1sc(=O)[nH]c1SC2(C)C (stereo not given),–,–,–,98,–
OCCN(CCO)c1ccc2ccccc2c1,–,–,–,98,–
Cc1ccnc(N2CCN(C(=O)CSc3nc4ccccc4nc3N3CCC(C)CC3)CC2)c1,–,–,–,–,–
CC1CN(S(=O)(=O)c2cccc(-c3csc(-c4ccccc4)n3)c2)CC(C)O1 (stereo not given),–,–,–,98,–
COC(=O)c1ccccc1NC(=O)CSc1nc(O)cc(=O)n1C1CCCC1,–,–,–,98,–
N/C(=N\NS(=O)(=O)c1ccccc1Cl)c1ccccn1,–,–,–,83,–
CCN(CC)c1ccc(NC(=O)c2ccccc2F)cc1,–,–,–,99,–
CC(=O)C1=C(c2ccccc2)NC(=S)NC1c1ccc(O)c(O)c1 (stereo not given),–,–,–,99,–
CN=c1scc(-c2ccccc2F)n1/N=C(\C)c1cccnc1,–,–,–,93.9,–
Cc1cc(-c2n[nH]c(=S)n2/N=C/c2ccc(Cl)c([N+](=O)[O-])c2)n[nH]1,–,–,–,97,–
COc1cc(/C=C(\C#N)C(=O)N2CCc3ccccc32)ccc1O,–,–,–,100,–
CC1CC(=O)Nc2ccccc2N1C(=O)CSc1nnnn1C (stereo not given),–,·,·,–,·
CCN(c1ccc(NC(=O)CCc2nc3sc4c(c3c(=O)[nH]2)CCCC4)cc1)C(C)C,–,–,–,–,–
CCCCN1C2=NC(c3ccccc3)CN2c2ccccc21 (stereo not given),–,–,–,93,–
Cc1cc(N/N=C/c2ccc(N(C)C)cc2)c2ccccc2n1,–,–,–,–,–
COc1ccc(/C=N/N=C2/NC(=O)C(CC(=O)O)S2)cc1OCc1ccccc1Cl (stereo not given),–,–,–,92,–
COC(=O)c1cc(C(=O)c2ccc(C(C)(C)C)cc2)c[nH]1,–,–,–,–,-85
CCOC(=O)c1cc(NC(=O)Nc2ccccn2)c(C)nc1C,–,–,–,–,–
O=C(CSc1c2c(nc3cc(Cl)ccc13)CCCC2)NCCN1CCOCC1,–,–,–,–,–
SMILES,PREPL inhibitor,CHT allo act,CHT inh,ALR inh,AI-2 QS modul
CCCOc1ccc(CNC(=O)Cc2cccs2)cc1,–,–,–,–,–
COC(=O)c1ccc(N=CC2=C(O)CC(c3ccccc3)CC2=O)cc1 (stereo not given),–,–,–,–,–
CN1CCC(=O)N([C@H](CN=[N+]=[N-])Cc2ccccc2)CC1,–,–,–,·,–
Nc1ccc(-c2nc3ccc(C(=O)O)cc3s2)cc1,–,–,–,99,–
NC1=NC[C@@H](Cc2ccc(O)cc2)N1CCc1cccc(F)c1,–,–,–,·,–
CCOc1cccc(=O)c2c(C)n(-c3ccc(C(=O)O)cc3)c(C)c12,–,–,–,96,–
Cc1noc(C)c1S(=O)(=O)NCCN1CCN(c2ccccc2)CC1,–,–,–,86,–
CCCCOc1ccc(C(=O)CCN2CCOCC2)cc1,–,–,–,97.6,–
CC[C@H]1CCCCc2ccccc2[C@@H](C(=O)C[C@@H](O)CC(C)=O)OC1=O,–,·,·,·,·
Nc1cccc(-c2nc3ccc(N)cc3s2)c1,–,–,–,99,–
O=C(CN1C(=O)c2ccccc2C1=O)Oc1ccc(F)cc1,–,–,–,–,–
COc1ccc2c(c1)sc(=NC(=O)CS(=O)(=O)c1ccc(F)cc1)n2C,–,–,–,·,–
CC(=O)N(CC(C)C(=O)O)c1c(I)cc(I)c(N)c1I (stereo not given),–,–,–,–,·
CN(C(=O)c1ccncc1)c1ccccc1,–,–,–,–,–
CCOc1ccc(OCC)c(NC(=O)CN2CCN(c3cccc(C)c3)CC2)c1,–,–,–,–,–
Cc1cc(=O)n2[nH]c(C)c(-c3ccccc3)c2n1,–,–,–,–,–
CCOc1ccc(S(=O)(=O)N2CCN(C(=O)c3cc4ccccc4o3)CC2)cc1,–,·,·,–,·
CC(=O)Nc1ccc(S(=O)(=O)NC(C)(C#N)C2CC2)cc1 (stereo not given),–,–,–,–,–
CCOC(=O)CSc1nc(N)c(C(=O)Nc2ccc(N(C)C)cc2)s1,–,–,–,88,–
CCNC(=O)NC(=O)C(C)Sc1ccc2c(c1)OCCO2 (stereo not given),–,–,–,98,·
CCN(CC)c1ccc(N=Cc2ccc([N+](=O)[O-])o2)cc1,–,–,–,·,–
CCCCc1ccc(NC(=O)CSCc2cc(=O)[nH][nH]2)cc1,–,–,–,78.8,–
O=c1oc2cc(Oc3ccc(C(F)(F)F)cc3[N+](=O)[O-])ccc2c2c1CCCC2,–,–,–,–,–
Cc1ccc(NC2CCCN(C(=O)c3snnc3C)C2)cc1C (stereo not given),–,–,–,99.0,–
CN1C(=O)C(O)(CC(=O)/C=C/C=C/c2ccccc2)c2ccccc21 (stereo not given),–,–,–,89.5,–
SMILES,PREPL inhibitor,CHT allo act,CHT inh,ALR inh,AI-2 QS modul
ClC1(Cl)CC1Cn1cnc2ccccc21 (stereo not given),–,–,–,–,–
CNS(=O)(=O)c1cccc(C(=O)OCC(=O)NC2CCCC(C)C2C)c1 (stereo not given),–,·,·,–,·
CCc1ccc(CNc2ccc3c(c2)ncn3CC)cc1,–,–,–,–,–
COc1ccc(N(CC(=O)NC2CCCC2)C(=O)Cn2nnc(-c3ccc(C)cc3)n2)cc1,–,–,–,–,–
Nc1ccc2nc(N3CCOCC3)sc2c1,46,–,–,99,–
COC(=O)NC(=S)Nc1ccc(Oc2ccc(Cl)cc2Cl)c(Cl)c1,–,–,–,–,–
COc1cccc(C(=O)CSc2nnc(-c3ccco3)n2CC2CCCO2)c1 (stereo not given),–,–,–,91,–
COc1cc2c(cc1OC)-c1cc(Nc3ccc(N(C)C)cc3)nc(=O)n1CC2,–,–,–,99,–
CCN(CC)S(=O)(=O)c1cc(NC(=O)C(CC(C)C)NC(N)=O)ccc1C (stereo not given),–,–,–,–,–
Cc1ccc(NC(=O)CSCC(=O)NC2(C)CCS(=O)(=O)C2)cc1 (stereo not given),–,·,·,99,·
Cc1ccccc1NC(=O)CSc1nnc(NC(=O)C2CC2)s1,–,–,–,–,–
CC(C)CC(NC(=O)OC(C)(C)C)c1cn([C@@H](CCCCNC(=O)OC(C)(C)C)C(=O)N2CCN(C(=O)OC(C)(C)C)CC2)nn1 (stereo not given in full),–,–,–,–,–
Cc1cc(C)nc(SCc2nnc(SCC(=O)Nc3ccc(Cl)c(C(F)(F)F)c3)o2)n1,–,–,–,–,–
